Test results: PubChem BioAssay AID1347416 (National Center for Advancing Translational Sciences (NCATS), 2020)
Hit rate of the full screen: of about 4,100 compounds, about 1,600 (39%) were called active. About 25% were inconclusive and are not listed. The call rests on the fitted dose curve; in most records, active means well fitted inhibition curve with a large enough effect; inconclusive means small, poorly fitted or top-dose-only effect; inactive means no such curve, though single readings can be large or run the other way. This is one part of the list. Entries that show only a call come without a potency.

assay: qHTS Validation assay for Inhibitors of Plasmodium falciparum Dd2 growth in vitro; further: nearly all actives have a fitted effect of over 70% in size; settings: P. falciparum Dd2 in RBCs, SYBR Green growth, 72 h; series mostly up to 28.7 µM
How it was run: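 P. falciparum Dd2-infected red blood cells (2.5% hematocrit, 0.3% parasitemia) grown 72 h at 37 °C under 5% O2 with compounds in a titration, 29 uM to 0.5 nM final. Growth read as SYBR Green-1 fluorescence after ~16 h lysis; artesunate 300 nM as positive control.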
Potency means the concentration at half of the fitted maximal effect.

Row | Compound | Potency
1 | Cc1cccc(N2CCN(C(=O)CCc3nnc4n(CC(C)C)c(=O)c5ccccc5n34)CC2)c1C | 3.35 µM (active)
2 | Cc1cc(Cl)c(S(=O)(=O)N2CCN(c3ccccn3)CC2)cc1OCC(=O)NC1CCCCC1 | 0.668 µM (active)
3 | COc1cc(NC(=O)c2nnn(Cc3ccc(F)cc3)c2N)cc(OC)c1 | inactive
4 | CC(C)(C)c1ccc(N2C(=O)CSC2c2cccnc2)cc1 (configuration not stated) | inactive
5 | CCCNC(=O)N1CC(Oc2cccc(-c3nc(-c4ccccc4)no3)c2)C1 | 13.3 µM (active)
6 | CCCC(=O)Nc1sc2c(c1C(=O)Nc1ccccn1)CCCC2 | inactive
7 | Cc1ccc(-c2nnc(Nc3ccc(O)cc3)c3ccccc23)cc1S(=O)(=O)N1CCN(C)CC1 | 6.68 µM (active)
8 | Cc1ccc(CSCc2ccc(C(=O)NC3CC3)o2)cc1 | 2.66 µM (active)
9 | O=C(Nc1ccccc1)[C@H]1O[C@H](CCN2CCN(c3ccc(F)cc3)CC2)CC[C@@H]1O | 10.9 µM (active)
10 | COc1ccc2[nH]cc(CCNC(=O)C3(Cc4ccccc4)CCCCC(=O)N3)c2c1 (configuration not stated) | 5.96 µM (active)
11 | COc1ccccc1-c1nnc2n1C(C(=O)NCCc1ccc(Cl)cc1)CC2 (configuration not stated) | 3.35 µM (active)
12 | CCOC(=O)c1c(CSC(=N)N)n(-c2ccc(C)cc2)c2cc(Br)c(OC(C)=O)cc12 | 5.96 µM (active)
13 | Cc1ccc(CNC(=O)NCCc2ncc(C)n2Cc2ccc(F)cc2)cc1 | inactive
14 | COc1ccc(-c2ccc3ncc(Nc4cccc(C(F)(F)F)c4)n3n2)cn1 | 12.2 µM (active)
15 | CC(Sc1nc2cc([N+](=O)[O-])ccc2n1-c1cccc(C(F)(F)F)c1)C(=O)NC(N)=O (configuration not stated) | inactive
16 | COc1ccc(-c2noc([C@@H]3C[C@H](NS(=O)(=O)c4ccc(OC)cc4)CN3C)n2)cc1 | inactive
17 | Cc1ccc(-c2nc(CN3CCCC3=O)no2)cc1 | inactive
18 | CCCn1cnnc1CNC(=O)CC1C(=O)NCCN1Cc1ccoc1 (configuration not stated) | inactive
19 | Cc1nc(-c2ccccc2)n(CC(=O)Nc2ccc(Cl)cc2)c(=O)c1CCO | 16.8 µM (active)
20 | CCOC(=O)N1CCc2c(sc3nc4n(c(=O)c23)N=C(c2ccc(OC)cc2)CS4)C1 | inactive
21 | CCCNC(=O)N1CCC(N2C(=O)[C@H](OCCOC)[C@@H]2c2ccncc2)CC1 | inactive
22 | CN(C)CCN1C(=O)c2oc3ccc(Cl)cc3c(=O)c2C1c1cccc(Br)c1 (configuration not stated) | 0.531 µM (active)
23 | CCOC(=O)c1c(S(=O)(=O)N2CCC(C(=O)Nc3ccc(F)cc3F)CC2)c(C)n(C)c1C | inactive

Row | Compound | Potency
24 | COc1ccc(-c2nc3ccccc3s2)cc1NC(=O)c1cc2ccccc2o1 | inactive
25 | Cc1ccc(C(=O)c2cc(C)sc2NC(=O)CN2CCN(C(=O)c3ccco3)CC2)cc1 | 7.5 µM (active)
26 | Nc1cc(Cl)ccc1N1CCCC1 | inactive
27 | COc1cc2c(cc1CNc1ncncn1)CCC2 | inactive
28 | COc1ccccc1N1CCN(C(=O)CSc2nc(-c3ccc(C(C)C)cc3)no2)CC1 | 0.376 µM (active)
29 | COC(=O)c1ccccc1NC(=O)Cn1c(=O)n(CCCC(=O)NCc2ccccc2Cl)c(=O)c2ccccc21 | inactive
30 | CCC(=O)C1=C(c2cccc([N+](=O)[O-])c2)N(C(=O)CC)n2c(nnc2-c2ccccc2)S1 | 5.31 µM (active)
31 | Cc1nnc(SCC(=O)Nc2nccs2)o1 | inactive
32 | CCCCC(=O)NC(c1ccc(C(C)C)cc1)c1ccc2cccnc2c1O (configuration not stated) | 7.5 µM (active)
33 | Cc1ccc(-n2nc3c(=O)n(CCCC(=O)NCc4ccccc4F)nc(C)c3c2C)cc1 | inactive
34 | Nc1nc(-c2ccccn2)nc(N)c1Cc1ccccc1F | 13.3 µM (active)
35 | CCCCN(C(=O)c1cccc(S(=O)(=O)N(C)c2ccc(C)cc2)c1)c1c(N)n(CCCC)c(=O)[nH]c1=O | 5.31 µM (active)
36 | COc1cccc(NC(=O)CCSc2nc(-c3ccco3)cc(C(F)(F)F)n2)c1 | inactive
37 | CC1CCCCN1Cc1c(O)ccc2c(=O)c(-c3nc4ccccc4s3)c(N)oc12 (configuration not stated) | 1.06 µM (active)
38 | Cc1ccsc1CN1CC(Oc2ccccc2C(=O)NC2CC2)C1 | inactive
39 | COCCCNC(=O)C(NC(=O)c1ccc(OC)cc1)C1CCN(C(=O)c2cccc(OC)c2)CC1 (configuration not stated) | inactive
40 | CN(C)c1cccc(-c2nccc3c(=O)cc(-c4cn[nH]c4)oc23)c1 | inactive
41 | CC(=O)N1CCC(C2CCN(Cc3cc(Cl)ccc3F)C2)CC1 (configuration not stated) | inactive
42 | Cc1noc(-c2cn(C3CCN(C(=O)c4ccc(C)s4)C3)nn2)n1 (configuration not stated) | inactive
43 | CCCN(CCC)CCCNC(=S)Nc1ccc2nc(N3CCCC3)cc(C)c2c1 | inactive
44 | COc1ccc(/C=N/Nc2nc(Nc3ccccc3)nc(N3CCCC3)n2)cc1[N+](=O)[O-] | 6.68 µM (active)
45 | Cc1ccc(Nc2nnc(SCC(=O)c3ccc(O)cc3O)s2)cc1 | inactive
46 | CCOc1ccc(NC(=O)c2ccc3c(c2)N(C)C2CCCN2C3=O)cc1 (configuration not stated) | inactive

Row | Compound | Potency
47 | O=C(CN1CCN(S(=O)(=O)c2cccs2)CC1)NCC1CCCCC1 | inactive
48 | Cn1nccc1C(=O)N1CCC2(CC1)NCCc1c2[nH]c2ccccc12 | inactive
49 | Cc1nc2c(c(N3CCCC(COc4cccc(F)c4)C3)n1)CCNCC2 (configuration not stated) | 8.41 µM (active)
50 | CCc1ccc(CN(C(=O)c2nc(SC)ncc2Cl)C2CCS(=O)(=O)C2)cc1 (configuration not stated) | inactive
51 | Cc1cccc(Cn2nnc3c2C(=O)c2ccccc2C3=O)c1 | inactive
52 | Cc1cccc(CNCc2ccccc2OCC(O)CN2CCSCC2)c1 (configuration not stated) | 1.5 µM (active)
53 | Cc1cccc2cc(CN(Cc3ccco3)C(c3nnnn3CCc3ccccc3)C(C)C)c(=O)[nH]c12 (configuration not stated) | 10.6 µM (active)
54 | O=C(Nc1ccncc1)c1ccc(Cl)c(Cl)c1 | inactive
55 | Cc1ccc(C(=O)NC2CCCN(c3cc(-c4ccccc4)[nH]n3)C2)s1 (configuration not stated) | inactive
56 | Cc1nn(-c2ccccc2)nc1C(=O)Oc1cc(C(F)(F)F)nn1-c1ccccc1 | inactive
57 | CN(C)c1ccc(CN2CCC3(CC2)COc2ccccc2C(=O)N3)cc1 | 2.66 µM (active)
58 | CCC(=O)N1CCc2cc(Br)cc(S(=O)(=O)N3CCCC(C(=O)NC(C)(C)C)C3)c21 (configuration not stated) | 3.35 µM (active)
59 | Cc1ccc(OCc2nc(C3CN(C(=O)c4ccc5nc[nH]c5c4)C3)no2)cc1 | inactive
60 | Cc1cc(C(=O)Nc2cc(C)n(Cc3ccc(Cl)cc3)n2)no1 | inactive
61 | O=C(NCC1CCCCC1)c1cc2ccccc2cc1O | 9.44 µM (active)
62 | CCc1cccc(-n2c(=O)c3cccnc3n2CC(=O)NCc2ccccc2)c1 | 1.68 µM (active)
63 | CC(C)(C)CC(=O)N1CCC(N2C(=O)CCC2C(=O)NCc2ccccc2)CC1 (configuration not stated) | inactive
64 | CC(=O)Nc1ccc(S(=O)(=O)N2CCC(n3c(C)nc4cccnc43)CC2)cc1 | inactive
65 | CC1(C)C[C@H](NCc2ccc(CO)o2)[C@@]2(CCC(=O)NCCN3CCOCC3)CC[C@](C)(O)C[C@@H]12 | inactive
66 | CCN(CC)CCNC(=O)C1CCCN(S(=O)(=O)c2ccccc2)CCC(=O)NCC1 (configuration not stated) | inactive
67 | COc1cc(C)ccc1OCCSc1nc2ccc(NC(=O)c3ccc(F)cc3)cc2s1 | 10.6 µM (active)
68 | O=C(NCC1CC1)c1cccc(OC2CN(CC3CC=CCC3)C2)c1 (configuration not stated) | inactive
69 | OC(CNCC1CCCO1)Cn1c2ccc(Cl)cc2c2cc(Cl)ccc21 (configuration not stated) | 1.19 µM (active)

Row | Compound | Potency
70 | CCN1CCN(Cc2ccc(NC(=O)c3cc(NC(=O)C4=NN(c5ccccc5)C(=O)C4)cc(OC)c3)cc2C(F)(F)F)CC1 | 8.41 µM (active)
71 | O=C(Nc1ncccc1O)c1ccc(NS(=O)(=O)c2ccc3[nH]c(=O)[nH]c3c2)cc1 | 0.422 µM (active)
72 | CC1Cc2nc(SCC(=O)Nc3ccc4c(c3)OCO4)n(-c3ccc(F)cc3)c(=O)c2S1 (configuration not stated) | 2.99 µM (active)
73 | Cc1nnc([C@@H]2CC(F)(F)CN2C(=O)c2ccoc2C)o1 | inactive
74 | CC(NCc1ccccc1O)C12CC3CC(CC(C3)C1)C2 (configuration not stated) | 0.0944 µM (active)
75 | Cn1c(=O)c2nc(SCC(=O)Nc3ccc(Cl)c(Cl)c3)n(C)c2n(C)c1=O | inactive
76 | Cc1ccsc1-c1[nH]nc2ncc(-c3ccccc3)nc12 | inactive
77 | COc1cccc(CN2CCCN(Cc3ccncc3)C(c3ccccc3)CC(=O)NCC2)c1 (configuration not stated) | 7.5 µM (active)
78 | N#Cc1ccccc1CN1CCC([C@@H]2CNC[C@H]2CO)CC1 | inactive
79 | CC(C)c1ccc(C2c3[nH]c4ccccc4c3C[C@H]3C(=O)N(c4ccccc4C(=O)N4CCC(C(=O)O)CC4)C(=O)N23)cc1 (some centres not stated) | 6.68 µM (active)
80 | O=C(NC1=C(Nc2ccc(Cl)cc2)C(=O)c2ccccc2C1=O)c1ccccc1 | 0.473 µM (active)
81 | CCc1ccc(S(=O)(=O)c2nnn3c2nc(Nc2ccc(F)cc2)c2cc(Cl)ccc23)cc1 | 2.11 µM (active)
82 | CCOc1ccc(NC(=O)c2cc3ccccc3cc2O)cc1 | 5.31 µM (active)
83 | CCc1ccc(NC(=O)C2CCN(C(=O)c3nnn4cc(C)[nH]c(=O)c34)CC2)cc1 | inactive
84 | COc1ccc(C2Sc3ccccc3NC3=C2C(=O)c2ccccc23)c(OC)c1OC (configuration not stated) | 0.75 µM (active)
85 | Cc1cn2nc(C(=O)Nc3ccc4c(c3)OCCO4)cc2c(N(C)Cc2ccccc2)n1 | inactive
86 | CCN(CC)CCNC(=O)c1ccc(NC(=O)c2cccc(S(=O)(=O)N3CCc4ccccc43)c2)cc1 | 5.31 µM (active)
87 | CCCCCCc1cc2cc(-c3nnc(-c4ccc(C)cc4)o3)c(=O)oc2cc1O | inactive
88 | Nc1ccc2oc(-c3ccc4nc[nH]c4c3)nc2c1 | 13.3 µM (active)
89 | O=C(Nc1cccc(-c2nnc3n2CCCC3)c1)c1ccoc1 | inactive
90 | COc1ccc(N(CC(=O)NCc2ccncc2)S(=O)(=O)c2ccc(C)c([N+](=O)[O-])c2)cc1 | inactive
91 | CCC(Oc1ccccc1)C(=O)Nc1cc(C(F)(F)F)ccc1N1CCOCC1 (configuration not stated) | 7.5 µM (active)
92 | COCCN1CCCCCC(O)c2cc(C(=O)NCCc3ccccc3)ccc21 (configuration not stated) | inactive
